The whole screen tested about 5,500 compounds, of which about 2,000 (36%) were called active. Roughly 18% stayed inconclusive and do not appear here. No stated cut-off is given here; in the data, active means normalized growth mostly below about 0.91 (no sharp cut-off); inconclusive means no clear call, values can overlap the other calls; inactive means mostly above about 0.92. Some of the results follow.
Experiment: chemical genetic growth profiling, strain panel (AID 1159580);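 further: tested at 20 µM; growth read once vehicle control cultures reached saturation at 30 °C; 1 = growth at the plate median or of vehicle wells; lower values mean less growth of the strain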
Conditions: S. cerevisiae deletion strains, growth OD
[1] = locus YDL101C, strain DUN1, active compounds read low
[2] = locus YHR030C, strain SLT2, active compounds read low
[3] = locus YMR307W, strain GAS1, active compounds read low

Measured: normalized growth

CSc1c(C#N)c(-c2cccs2)nn1C
active: locus YGR078C, strain PAC10, active compounds read low 0.913 | [2] 0.505 | locus YHR087W, strain rtc3, active compounds read low 0.898 | locus YJR075W, strain HOC1, active compounds read low 0.89 | locus YLR058C, strain SHM2 (second series), active compounds read low 0.92 | locus YNL298W, strain CLA4 (second series), active compounds read low 0.804 | locus YNL322C, strain KRE1, active compounds read low 0.931 | locus YNR030W, strain Alg12, active compounds read low 0.859 | locus YPR135W, strain CTF4, active compounds read low 0.509
inactive: locus YAL013W, strain DEP1, active compounds read low 0.934 | locus YBR229C, strain ROT2, active compounds read low 0.935 | [1] 0.934 | locus YDR150W, strain NUM1, active compounds read low 0.86 | locus YEL061C, strain CIN8, active compounds read low 0.924 | locus YJL187C, strain SWE1, active compounds read low 1.02 | locus YJR043C, strain POL32, active compounds read low 0.978 | locus YLR039C, strain RIC1, active compounds read low 0.87 | locus YLR085C, strain ARP6, active compounds read low 0.784 | locus YLR262C, strain YPT6, active compounds read low 0.879 | locus YML094W, strain GIM5, active compounds read low 0.911 | locus YMR219W, strain ESC1, active compounds read low 0.945 | locus YMR263W, strain SAP30, active compounds read low 0.949 | [3] 0.983 | locus YNL153C, strain GIM3, active compounds read low 0.959 | locus YPL055C, strain LGE1, active compounds read low 0.917 | locus YPL241C, strain CIN2, active compounds read low 0.886

CSc1cc(-c2ccncc2)nc(-c2cccs2)c1
inactive: locus YAR019C, strain CDC15, active compounds read low 0.953 | locus YBL105C, strain PKC1, active compounds read low 0.964 | locus YBR135W, strain CKS1, active compounds read low 0.957 | locus YBR136W, strain MEC1, active compounds read low 0.961 | locus YBR160W, strain CDC28, active compounds read low 0.952 | locus YDL017W, strain CDC7, active compounds read low 0.959 | locus YDL028C, strain MPS1, active compounds read low 0.965 | [1] 0.971 | locus YDL108W, strain KIN28, active compounds read low 0.96 | locus YDL132W, strain cdc53, active compounds read low 0.961 | locus YDL214C, strain PRR2, active compounds read low 0.965 | locus YDR052C, strain DBF4, active compounds read low 0.965 | locus YDR054C, strain cdc34, active compounds read low 0.957 | locus YDR226W, strain ADK1, active compounds read low 0.951 | locus YDR477W, strain SNF1, active compounds read low 0.941 | locus YER123W, strain YCK3, active compounds read low 0.928 | locus YER133W, strain GLC7, active compounds read low 0.927 | locus YFL009W, strain cdc4, active compounds read low 0.975 | locus YFL029C, strain CAK1, active compounds read low 0.952 | locus YFR003C, strain YPI1, active compounds read low 0.96 | locus YFR019W, strain FAB1, active compounds read low 0.965 | locus YFR028C, strain CDC14, active compounds read low 0.952 | locus YGR040W, strain KSS1, active compounds read low 0.928 | locus YGR052W, strain FMP48, active compounds read low 1.05 | locus YGR092W, strain DBF2, active compounds read low 0.89 | [2] 1.03 | locus YHR079C, strain IRE1, active compounds read low 0.953 | locus YHR082C, strain KSP1, active compounds read low 1.02 | locus YHR205W, strain SCH9, active compounds read low 0.997 | locus YIL147C, strain SLN1, active compounds read low 0.962 | locus YJL095W, strain BCK1, active compounds read low 0.982 | locus YJL128C, strain PBS2, active compounds read low 0.963 | locus YJL157C, strain FAR1, active compounds read low 0.938 | locus YJR016C, strain ILV3, active compounds read low 0.985 | locus YJR066W, strain TOR1 (second series), active compounds read low 0.95 | locus YJR066W, strain TOR1, active compounds read low 0.993 | locus YKL048C, strain ELM1, active compounds read low 0.966 | locus YKL067W, strain YNK1, active compounds read low 0.951 | locus YKL101W, strain HSL1, active compounds read low 0.961 | locus YKL193C, strain SDS22, active compounds read low 0.958 | locus YKL203C, strain TOR2, active compounds read low 1 | locus YLR113W, strain HOG1, active compounds read low 0.92 | locus YLR133W, strain CKI1, active compounds read low 0.962 | locus YLR403W, strain SFP1, active compounds read low 1.01 | locus YML070W, strain DAK1, active compounds read low 0.929 | locus YMR001C, strain CDC5, active compounds read low 0.964 | locus YMR205C, strain PFK2 (second series), active compounds read low 0.963 | locus YMR277W, strain FCP1, active compounds read low 0.961 | locus YNL006W, strain LST8, active compounds read low 0.969 | locus YNL020C, strain ARK1, active compounds read low 0.954 | locus YNL161W, strain CBK1, active compounds read low 0.952 | locus YNL183C, strain NPR1, active compounds read low 0.97 | locus YNL207W, strain RIO2, active compounds read low 0.945 | locus YNL222W, strain SSU72, active compounds read low 0.951 | locus YNL307C, strain MCK1 (second series), active compounds read low 0.952 | locus YOL078W, strain AVO1, active compounds read low 0.96 | locus YOL136C, strain PFK27, active compounds read low 0.956 | locus YOR061W, strain CKA2, active compounds read low 0.963 | locus YOR119C, strain RIO1, active compounds read low 0.984 | locus YOR231W, strain MKK1, active compounds read low 0.921 | locus YOR329C, strain SCD5, active compounds read low 0.966 | locus YPL031C, strain PHO85, active compounds read low 0.927 | locus YPL153C, strain RAD53, active compounds read low 0.925 | locus YPL204W, strain HRR25, active compounds read low 0.951 | locus YPL209C, strain IPL1, active compounds read low 0.954 | locus YPL256C, strain CLN2, active compounds read low 0.939 | locus YPR025C, strain CCL1, active compounds read low 0.963 | locus YPR106W, strain ISR1, active compounds read low 0.959 | locus YPR111W, strain DBF20, active compounds read low 0.947 | strain NNK1, active compounds read low 0.965 | strain TSCII, active compounds read low 0.951

NCC(CP(=O)(O)O)c1ccc(Cl)cc1 (stereo not drawn)
inactive: locus YAL040C, strain CLN3, active compounds read low 1.04 | locus YCL061C, strain MRC1 (second series), active compounds read low 0.978 | locus YDR363W, strain ESC2, active compounds read low 0.99 | locus YER002W, strain NOP16, active compounds read low 0.991 | locus YGR229C, strain SMI1, active compounds read low 0.963 | [3] 0.995 | locus YNL128W, strain TEP1, active compounds read low 0.987 | locus YNL175C, strain NOP13, active compounds read low 0.986 | locus YNL197C, strain WHI3, active compounds read low 0.998 | locus YNL224C, strain SQS1, active compounds read low 1 | locus YOR083W, strain WHI5 (second series), active compounds read low 0.98
